Source: PubChem BioAssay (NCATS)
Records with an inconclusive call do not appear. Activity calls are given as the source filed them. The call rests on the fitted dose curve; in most records, active means well fitted curve in the direction sought with a large enough effect; inconclusive means small, poorly fitted or top-dose-only effect, or another doubt; inactive means no such curve, though single readings can be large; an effect the other way counts as inactive or inconclusive.

What was measured:
[1] = qHTS of pediatric cancer cell lines to identify multiple opportunities for drug repurposing: Primary screen for LAN-5 cells (AID 1347100); further: potency means the concentration at half of the fitted maximal effect
Method in brief: (§1)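 Viability after 48 h compound treatment at 37C, 500-1,000 cells/well, read as ATP luminescence with CellTiter-Glo. Primary screens used 11-point (MIPE, 0.78 nM-46 µM) or 8-point (NPC, 0.59 nM-46 µM) final concentrations; follow-up screens used 11-point dilutions.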

[2] = qHTS of pediatric cancer cell lines to identify multiple opportunities for drug repurposing: Primary screen for Rh18 cells (AID 1347102); further: nearly all actives have a fitted effect of over 65% in size; further: potency means the concentration at half of the fitted maximal effect
Method in brief: as §1

[3] = qHTS of pediatric cancer cell lines to identify multiple opportunities for drug repurposing: Primary screen for RD cells (AID 1347104); further: nearly all actives have a fitted effect of over 55% in size; further: potency means the concentration at half of the fitted maximal effect
Method in brief: (§2)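 CRCs from 8- or 11-point titrations (lowest final 0.59 nM NPC, 0.78 nM MIPE). Cell viability: CellTiter-Glo after 48 h incubation, 15 min room-temperature development, luminescence imaging.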

[4] = qHTS of pediatric cancer cell lines to identify multiple opportunities for drug repurposing: Primary screen for control Hh wild type fibroblast cells (AID 1347106);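 further: series mostly up to about 46 µM; a drop in luminescence marks cytotoxicity and a rise apparent proliferation; nearly all actives have a fitted effect of over 55% in size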
Method in brief: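 Cells (500-1,000/well) in growth media were settled 5 h at 37 degrees C, then given compounds for 48 h. Viability was read as CellTiter-Glo luminescence. Primary runs used MIPE at 11 points (0.78 nM-46 µM) and NPC at 8 points (0.59 nM-46 µM); follow-ups used 11 points.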

[5] = qHTS of pediatric cancer cell lines to identify multiple opportunities for drug repurposing: Primary screen for Rh30 cells (AID 1347107); further: nearly all actives have a fitted effect of over 75% in size; further: potency means the concentration at half of the fitted maximal effect
Method in brief: as §1

[6] = qHTS of pediatric cancer cell lines to identify multiple opportunities for drug repurposing: Primary screen for Rh41 cells (AID 1347108); further: nearly all actives have a fitted effect of over 70% in size; further: potency means the concentration at half of the fitted maximal effect
Method in brief: as §2

[7] = qHTS of pediatric cancer cell lines to identify multiple opportunities for drug repurposing: Primary screen for OHS-50 cells (AID 1347103); further: nearly all actives have a fitted effect of over 40% in size; further: potency means the concentration at half of the fitted maximal effect
Method in brief: (§3)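 Cells (500-1,000/well) rested 5 h, then received compounds for 48 h; metabolically active cells were measured by CellTiter-Glo luminescence. Final concentrations spanned up to 46 µM (MIPE, 11-point) or 0.59 nM-46 µM (NPC, 8-point) in primary screens, 11-point in follow-ups.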

[8] = qHTS of pediatric cancer cell lines to identify multiple opportunities for drug repurposing: Confirmatory screen for SK-N-MC cells (AID 1347111);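 further: cells exposed to compound for 48 h before the readout; nearly all actives have a fitted effect of over 70% in size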; further: potency means the concentration at half of the fitted maximal effect
Method in brief: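 SK-N-MC cells at 500-1,000 cells/well in growth media were pre-incubated 5 h, then exposed to compounds at 11-point dilutions for 48 h at 37 degrees C, 5% CO2. Viability was read as CellTiter-Glo luminescence.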

[9] = qHTS of pediatric cancer cell lines to identify multiple opportunities for drug repurposing: Confirmatory screen for NB-EBc1 cells (AID 1347115); further: nearly all actives have a fitted effect of over 45% in size
Method in brief: as §1

[10] = qHTS of pediatric cancer cell lines to identify multiple opportunities for drug repurposing: Confirmatory screen for SJ-GBM2 cells (AID 1347116); further: nearly all actives have a fitted effect of over 60% in size; further: potency means the concentration at half of the fitted maximal effect
Method in brief: (§4)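 Viability measured as metabolically active cells via CellTiter-Glo luminescence following 48 hours of compound exposure, 11-point dilutions in confirmatory testing. 500-1,000 cells/well plated 5 hours before dosing; controls were DMSO and 2.3 µM bortezomib.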

[11] = qHTS of pediatric cancer cell lines to identify multiple opportunities for drug repurposing: Primary screen for BT-12 cells (AID 1347101); further: nearly all actives have a fitted effect of over 25% in size; further: potency means the concentration at half of the fitted maximal effect
Method in brief: as §3

[12] = qHTS of pediatric cancer cell lines to identify multiple opportunities for drug repurposing: Primary screen for MG 63 (6-TG R) cells (AID 1347105); further: nearly all actives have a fitted effect of over 50% in size; further: potency means the concentration at half of the fitted maximal effect
Method in brief: as §2

[13] = qHTS of pediatric cancer cell lines to identify multiple opportunities for drug repurposing: Confirmatory screen for NB1643 cells (AID 1347109); further: nearly all actives have a fitted effect of over 45% in size; further: potency means the concentration at half of the fitted maximal effect
Method in brief: as §1

[14] = qHTS of pediatric cancer cell lines to identify multiple opportunities for drug repurposing: Confirmatory screen for A673 cells (AID 1347110); further: nearly all actives have a fitted effect of over 65% in size; further: potency means the concentration at half of the fitted maximal effect
Method in brief: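 Viability was read as ATP luminescence (CellTiter-Glo) after 48 h of compound exposure at 37 C in A673 cells seeded at 500-1,000/well. Titrations reached 46 uM final, with 11 points in the confirmatory screen. Concentration-response curves were fitted directly.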

[15] = qHTS of pediatric cancer cell lines to identify multiple opportunities for drug repurposing: Confirmatory screen for BT-12 cells (AID 1347112); further: nearly all actives have a fitted effect of over 55% in size; further: potency means the concentration at half of the fitted maximal effect
Method in brief: as §1

[16] = qHTS of pediatric cancer cell lines to identify multiple opportunities for drug repurposing: Confirmatory screen for DAOY cells (AID 1347114); further: nearly all actives have a fitted effect of over 65% in size; further: potency means the concentration at half of the fitted maximal effect
Method in brief: as §4

[17] = qHTS of pediatric cancer cell lines to identify multiple opportunities for drug repurposing: Confirmatory screen for BT-37 cells (AID 1347117); further: nearly all actives have a fitted effect of over 55% in size; further: potency means the concentration at half of the fitted maximal effect
Method in brief: as §1

[18] = qHTS of pediatric cancer cell lines to identify multiple opportunities for drug repurposing: Confirmatory screen for LAN-5 cells (AID 1347113); further: nearly all actives have a fitted effect of over 65% in size; further: potency means the concentration at half of the fitted maximal effect
Method in brief: as §1

Measured: Potency

CCN1CCN(CC(=O)Nc2ccc(-c3cccc4c(=O)cc(N5CCOCC5)oc34)c3sc4ccccc4c23)CC1
active: [1] 833 nM | [2] 1180 nM | [3] 743 nM | [5] 10500 nM | [6] 1660 nM
inactive: [4]

Cn1cc(-c2[nH]c3cc(NC(=O)[C@H](N)C4CCCCC4)cc4c3c2C=NNC4=O)cn1
active: [1] 1480 nM | [7] 1220 nM
inactive: [4]

CCC(=C(c1ccccc1)c1ccc(OCCN(C)C)cc1)c1ccccc1
inactive: [2] | [4] | [5] | [9] | [10]
active: [8] 23300 nM

CCOC(=O)C1=C(C)NC2=C(C(=O)CC(C)(C)C2)C1c1ccc(-c2ccccc2)cc1 (centres undefined)
inactive: [4]
active: [11] 24300 nM | [3] 16600 nM | [12] 14800 nM | [6] 18700 nM

COC(=O)Nc1nc2ccc(C(=O)c3ccc(F)cc3)cc2[nH]1
active: [1] 209 nM | [11] 1720 nM | [7] 968 nM | [3] 743 nM | [12] 590 nM | [13] 2330 nM | [14] 1310 nM | [8] 1310 nM | [15] 8270 nM | [16] 1170 nM | [10] 2330 nM | [17] 2610 nM
inactive: [2] | [4] | [5]

CC(C)CC(=O)Nc1n[nH]c2c1CN(C(=O)C1CCN(C)CC1)C2(C)C
active: [11] 2430 nM | [7] 3430 nM | [6] 3720 nM | [14] 1040 nM | [15] 2930 nM
inactive: [2] | [5] | [13]

CC(C)c1nn(-c2c(Cl)cccc2Cl)c2nc(Cc3ccc(OCCO)cc3)[nH]c(=O)c12
inactive: [5] | [13] | [9]
active: [11] 54.4 nM | [7] 54.4 nM | [3] 132 nM | [6] 372 nM | [14] 131 nM | [8] 117 nM | [15] 82.7 nM | [18] 41.4 nM | [17] 82.7 nM

O=C(O)[C@H](Cc1c[nH]c2ccccc12)N1C(=O)c2ccccc2C1=O
inactive: [1] | [11] | [2] | [4] | [5] | [6]

CC(C)(C)c1cnc(CSc2cnc(NC(=O)C3CCNCC3)s2)o1
inactive: [5]
active: [11] 432 nM | [7] 273 nM | [3] 264 nM | [6] 590 nM | [13] 165 nM | [14] 414 nM | [8] 329 nM | [15] 369 nM | [18] 261 nM | [10] 414 nM | [17] 261 nM

COc1ccc(C(=O)CC2(O)C(=O)Nc3c(Cl)ccc(Cl)c32)cc1 (centres undefined)
inactive: [5]
active: [1] 1320 nM | [11] 3430 nM | [7] 4320 nM | [3] 5900 nM | [6] 3720 nM

N#Cc1c(O)c2c(-c3ccc(-c4ccccc4O)cc3)csc2[nH]c1=O
inactive: [1] | [11] | [2] | [7] | [3] | [12] | [4]

Cn1c(CNc2ccc(C(=N)N)cc2)nc2cc(C(=O)N(CCC(=O)O)c3ccccn3)ccc21
inactive: [1] | [11] | [2] | [7] | [3] | [12] | [4] | [5] | [6]

COc1cc(C(=O)NS(=O)(=O)c2ccccc2C)ccc1Cc1cn(C)c2ccc(NC(=O)OC3CCCC3)cc12
active: [2] 26400 nM | [3] 37200 nM | [12] 29600 nM

CC(C)c1ccccc1Cc1cc(C(=O)Nc2ccc(S(=O)(=O)c3ccccc3C(C)(C)C)cc2)c(O)c(O)c1O
active: [1] 23500 nM | [2] 18700 nM | [7] 24300 nM | [6] 18700 nM
inactive: [4]

CCNC(=O)Nc1ccc2ncc(Nc3ccc(C)cc3)nc2n1
active: [1] 935 nM | [7] 24300 nM
inactive: [4] | [13] | [14] | [8] | [15] | [18] | [16] | [9] | [17]
